Compound activity from PubChem.
Hits are enriched below; roughly 7.5% of the tested compounds scored in any of these assays.
HCMV inh: qHTS Assay for inhibitors of the human cytomegalovirus (HCMV) | hit rate 4.5% among 410,000 | HFF cells, HCMV-luciferase reporter, 72 h; stronger effect = lower value | AID 1259415, 2018 | activity change, negative = inhibition, % at 57.5 µM; in the data active = activity change below about -60%; inconclusive = no clear call, values can overlap the other calls; inactive = above about -39%
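Screen run at 2 compound doses on HFFs infected with reporter HCMV, MOI 1 PFU/cell. Luciferase activity from cell lysates at 72 h post infection gave inhibition relative to buffer-only and Salinomycin wells.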
HCV inh: qHTS Assay for Inhibitors of Hepatitis C Virus (HCV). hit rate 3.4% among 340,000. AID 651820, 2012. Huh7.5.1 HCVcc-Cre infection, luciferase reporter, 44 h. Potency, µM (series often up to 41.8 µM), inactives show at the top dose activity change, negative = inhibition, usual class: inhibitors; note: potency is the fitted concentration of half-maximal effect
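Antiviral activity was scored by luciferase reporter output from cells infected with HCVcc-Cre (~0.5 moi) in presence of compound, 44 h infection period, cells seeded 1,000/well 4 h prior.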
VACV mCherry inh: qHTS for Stage-Specific Inhibitors of Vaccinia Orthopoxvirus: mCherry Reporter Primary qHTS; Vaccinia virus mCherry reporter infection, fluorescence; Potency, µM (doses to about 36.5 µM), for inactives: at the top dose activity change, negative = inhibition, hits mostly inhibitors; hit rate 0.63% among 310,000; AID 720579, 2013; calls by dose curve; tested in A549 cells; note: potency is the fitted concentration of half-maximal effect; nearly all actives have a fitted effect of over 35% in size
FMDV inh: High Throughput Screening for Foot and Mouth Disease Virus Antivirals | hit rate 1.2% among 410,000 | FMDV antiviral cell-based qHTS | Potency, µM (titrated, usually from 57.9 µM), for the others: at the highest dose activity change, negative = inhibition, usual class: inhibitors; calls by dose curve; tested in HEK293T cells; note: read-out not given here; potency is the fitted concentration of half-maximal effect; nearly all actives have a fitted effect of over 45% in size
FBPA Giardia inh: qHTS Assay for Inhibitors of Fructose-1,6-bisphosphate Aldolase from Giardia Lamblia; Potency, µM (titrated, usually from 59.6 µM), inactives show at the top dose activity, negative = inhibition, hits mostly inhibitors; hit rate 0.71% among 290,000; purified Giardia FBPA; A8B2U2; AID 2451, 2010; note: potency is the fitted concentration of half-maximal effect; nearly all actives have a fitted effect of over 55% in size
Target sequence (A8B2U2 whole entry, looked up): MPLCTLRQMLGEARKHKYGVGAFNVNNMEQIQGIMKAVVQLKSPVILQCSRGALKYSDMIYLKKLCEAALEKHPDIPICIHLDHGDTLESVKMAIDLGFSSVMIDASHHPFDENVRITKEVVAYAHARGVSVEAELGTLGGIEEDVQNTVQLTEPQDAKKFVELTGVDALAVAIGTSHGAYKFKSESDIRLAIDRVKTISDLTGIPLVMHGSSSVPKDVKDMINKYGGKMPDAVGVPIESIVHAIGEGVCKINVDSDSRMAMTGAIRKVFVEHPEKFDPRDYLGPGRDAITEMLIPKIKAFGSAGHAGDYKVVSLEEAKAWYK
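Giardia FBPA (40 nM reagent) was preincubated 10 min at RT with compound (up to 57.5 uM final), then substrate plus GAPDH/TPI/NAD/arsenate coupling system with diaphorase/resazurin was added; resorufin fluorescence (525/598 nm) was read after 20 min.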
VACV Venus inh: qHTS for Stage-Specific Inhibitors of Vaccinia Orthopoxvirus: Venus Reporter Primary qHTS; Vaccinia virus Venus reporter expression, fluorescence; Potency, µM (titrated, usually from 36.5 µM), inactives show at the highest dose activity change, negative = inhibition, most hits filed as inhibitors; hit rate 0.46% among 330,000; AID 720580, 2013; calls by dose curve; tested in A549 cells; note: potency is the fitted concentration of half-maximal effect; nearly all actives have a fitted effect of over 30% in size
Numbers without * were called inactive; i = inactive; ? = inconclusive; . = no result shown; + = active, no number; ! = a repeat was not active; [ ] = another dose, or the depositor's remark. Unless noted, calls come from the whole dose curve; as a rule, active = well fitted curve in the direction sought with a large enough effect; inconclusive = small, poorly fitted or top-dose-only effect, or another doubt; inactive = no such curve, though single readings can be large; an effect the other way counts as inactive or inconclusive. % is set by controls: 0 for no effect and ±100 for the full control effect.

SMILES	HCMV inh	HCV inh	VACV mCherry inh	FMDV inh	FBPA Giardia inh	VACV Venus inh
CCOC(=O)Cc1csc(NC(=O)c2c(-c3ccccc3)noc2C)n1	-33	-19%	-14%	-9%	-4%	-10%
Cc1c(C(=O)N2CCCC2)c(S(=O)(=O)N2CCCCC2)c(C)n1C	0	17%	-12%	-3%	-5%	-23%
CN(C)c1ccc(/C=C2/CCCc3c2nc2ccccc2c3C(=O)O)cc1	.	.	-8%	.	.	3%
CCCCCCCN(C(=O)CCl)c1ccccc1C	-83*	?	-19%	?	5%	-19%
Clc1ccc(SCc2cc(N3CCOCC3)nc(-c3ccccn3)n2)cc1	-92*	8.9µM*	7.9µM*	-26%	10%	?
CC(C)(C)c1ccc(-n2ncc3c2CCCC3NC(=O)C2=NNC(=O)CC2)cc1 (centres undefined)	-81*	?	.	?	4%	.
CCCNC(=O)c1ccc(-n2c(-c3ccccc3)cc3c2CCCCC3)cc1	-87*	.	i	-4%	.	-9%
COc1ccc(-c2noc(CNC(=O)c3ccccc3Br)n2)cc1	-63*	.	-8%	-18%	.	-7%
COc1ccc(C(CCNCc2ccccc2)c2ccc(F)cc2)cc1 (centres undefined)	-29	6.3µM*	?	28%	0%	?
CC(=O)N1CCN(CCS(=O)(=O)c2cc(Cl)ccc2Cl)CC1	-15	10%	?	-8%	.	?
COC(=O)[C@@]1(Sc2ccc(OC)cc2)CC(=O)N(c2ccc(OC)cc2)[C@@H]1c1ccc(OC(C)C)c(OC)c1	-5	.	.	.	.	.
COc1ccccc1-c1cc(C(=O)N2CCc3ccccc3C2)c2ccccc2n1	.	.	.	.	5%	.
CCOC(=O)C(C)Oc1cccc2c(=O)n(CC(=O)Nc3ccc4c(c3)OCCO4)ccc12 (centres undefined)	8	-8%	-1%	-27%	-10%	-2%
CN(C)S(=O)(=O)c1ccc(N2CCN(S(=O)(=O)c3ccc(F)cc3)CC2)c(Cl)c1	12	?	10µM*	?	9%	10µM*
O=C(Nc1ccc(C(=O)OC2CCCCC2)cc1)c1ccncc1	-78*	?	i	-25%	-1%	-9%
O=S(=O)(c1ccccc1)N1CCN(C(=S)NCCc2ccccc2)CC1	-72*	-6%	-1%	30%	0%	-8%
C=CCc1cc(Cl)ccc1OCCOCCNC(C)(C)C	-71*	?	i	-21%	?	-19%
Cc1cc(C)n(S(=O)(=O)c2ccccc2[N+](=O)[O-])n1	-60*	4%	?	-21%	6%	-8%
Cc1ccc(CN2CCN(C(=O)c3ccco3)CC2)cc1	5	-8%	.	-18%	1%	-6%
O=C(c1ccccc1Cl)N1CCN(Cc2ccc3c(c2)OCO3)CC1	-3	?	.	?	0%	.
Cc1cccc(N=C2NN=C(c3ccc4c(c3)OCCO4)CS2)c1	107	-25%	.	4%	2%	.
Cc1nc2ccccc2n1-c1nc(-c2ccco2)cc(C(F)(F)F)n1	-104*	3.2µM*	?	-6%	6%	?
COc1ccc(NC(=O)c2ccc(NC(=O)CN3CCN(c4ccccc4)CC3)cc2)cc1	0	16%	.	-16%	.	.
CN(c1ccc(F)cc1)S(=O)(=O)c1ccc(Cl)c(C(=O)Nc2ccncc2)c1	-65*	?	-16%	20µM*	.	-11%
CCN1CCN(C(=O)c2ccc3c(c2)N(Cc2ccccc2F)C(=O)c2ccccc2S3=O)CC1 (centres undefined)	14	.	2%	-10%	.	-6%
SMILES	HCMV inh	HCV inh	VACV mCherry inh	FMDV inh	FBPA Giardia inh	VACV Venus inh
CCn1ccc2c(OCC(=O)Nc3ccccc3C(F)(F)F)cccc2c1=O	-27	.	i	32µM*	.	-27%
Cc1nn(CC(=O)NCCCN2C(C)CCCC2C)c(=O)c2cc3occc3n12 (centres undefined)	7	24%	i	-1%	.	-10%
Cc1ccc(CCNc2ncnc(Cl)c2N)cc1	-84*	1µM*	?	0%	.	-7%
Cc1ccc(-c2nc3scc(CCNS(=O)(=O)c4ccc(C)c(C)c4)n3n2)cc1	-30	.	-7%	30%	.	-13%
Fc1ccc(C(NCCc2ccccc2)c2nnc(-c3ccccc3Cl)o2)cc1 (centres undefined)	-5	.	-10%	19%	.	-3%
Cc1noc(C)c1NC(=O)N(C)C[C@H]1Oc2c(NC(=O)C3CCCCC3)cccc2C(=O)N([C@H](C)CO)C[C@@H]1C	-3	4µM*	0%	38%	.	0%
COc1cc2c(C#Cc3cccnc3)c(-c3ccsc3)oc(=O)c2cc1OC	-33	6.3µM*	i	-17%	.	1%
CC1=C(C(=O)Nc2ccc(C)cc2C)C(C(C)C)n2nc(SCc3ccccc3Cl)nc2N1 (centres undefined)	9	.	-15%	-15%	.	-3%
CCn1c(/C=C/c2ccc(O)cc2)nc2ccccc2c1=O	-22	?	i	-26%	-1%	-22%
Cc1ccc2sc(NNC(=O)c3cc(=O)c4ccccc4o3)nc2c1C	?	6%	?	22%	22µM*	-15%
C[C@@H]([C@H](O)c1ccccc1)N(C)C(=S)Nc1ccccc1	16	2%	.	-24%	-13%	.
Cc1ccc(N(Cc2cccs2)C(=O)COc2ccccc2[N+](=O)[O-])cc1	-68*	.	-13%	26%	.	-12%
COC(=O)c1ccc(C(NC(=O)OCc2ccccc2)/C(=C/[C@@H](C)C(=O)NCc2cc(C)on2)c2cccnc2)cc1 (some centres undefined)	.	.	.	.	2%	.
CCCSc1ncc(Cl)c(C(=O)N2CCN(c3cccc(Cl)c3)CC2)n1	80	.	-14%	?	.	-16%
O=C(NNS(=O)(=O)c1ccc([N+](=O)[O-])cc1)C(=O)Nc1cccc(C(=O)O)c1	57	19%	.	-8%	?	.
COCCNC(=O)C1CCN(C(=O)c2cc3sccc3n2Cc2ccc(Cl)cc2)CC1	.	.	-21%	?	.	-27%
CC1=C(c2ccc(C(C)C)cc2)S(=O)(=O)N=C1N1CCC(C(=O)NCCc2ccco2)CC1	-10	.	-19%	-9%	.	-15%
CCOc1ccc(/C=C/C(=O)Nc2ccc(C(N)=O)cc2)cc1OC	-39	5%	0%	-20%	0%	-1%
CC(C)(C)NC(=O)C(c1ccccc1F)n1c(=O)c(-c2cc3ccccc3[nH]2)nc2ccccc21 (centres undefined)	31	.	?	16%	.	-26%
COc1cc(NC(=O)c2cccc(Cl)c2)c(OC)cc1NC(=O)CN1CCOCC1	-72*	?	.	-4%	-26%	-13%
CNC(=O)c1nnsc1S(=O)c1ccc(Cl)cc1 (centres undefined)	-8	?	-28%	?	-17%	-21%
